# Screening data as filed in PubChem BioAssay.
# PME-1 primary – blocks human protein phosphatase methylesterase 1; Q9Y570; recombinant PME-1, FP-Rh probe fluorescence polarization; inhibition, % at 5.9 µM; 320,000 tested, 0.53% active; AID 2130;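 active = inhibition above the campaign mean of all compounds plus 3 SD, cut at about 26% in these data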;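 also: competitive labeling of PME-1 active site by serine hydrolase directed probe; inhibitors block probe labeling so polarization falls and inhibition rises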
# PAD4 FP inh – inhibitors of human PAD4; inhibition, % at 6.36 µM; Q9UM07; 330,000 tested, 0.41% active; recombinant PAD4, RCA probe fluorescence polarization; AID 485272;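 active = percent inhibition above a cutoff equal to the mean of all tested compounds plus 3 SD, cut at about 15% in these data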
# LYPLA1 inh – counter-screen for PME1 inhibitors: inhibitors of human LYPLA1; recombinant LYPLA1, FP-Rh probe fluorescence polarization; inhibition, % at 5.9 µM; 320,000 tested, 0.16% active;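 active = inhibition above the mean of all tested compounds plus 3 SD, set per campaign, cut at about 14% in these data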;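 also: inhibitors block serine hydrolase probe labeling of LYPLA1 so polarization falls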
# Target sequence (O75608 whole entry, looked up): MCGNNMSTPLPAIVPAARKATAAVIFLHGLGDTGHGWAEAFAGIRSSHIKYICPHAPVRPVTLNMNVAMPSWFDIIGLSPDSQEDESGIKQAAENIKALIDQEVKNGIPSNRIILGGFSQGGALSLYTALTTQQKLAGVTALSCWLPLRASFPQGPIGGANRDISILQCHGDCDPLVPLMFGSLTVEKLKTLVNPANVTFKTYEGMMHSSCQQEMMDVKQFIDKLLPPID
# Fam108B inh – Fam108B inhibition, counter-screen for RBBP9 inhibitors; inhibition, % at 9.51 µM; 300,000 tested, 0.33% active; recombinant Fam108B, FP-Rh probe fluorescence polarization;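 active = inhibition above the screen mean inhibition plus 3 SD, computed separately per campaign, cut at about 18% in these data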;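 also: inhibitors lower polarization as less probe binds the enzyme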
# LYPLA2 counter – blocks human lysophospholipase 2, a PME1 counter-screen | O95372 | recombinant LYPLA2, FP-Rh probe fluorescence polarization | inhibition, % at 5.9 µM | 320,000 tested, 0.38% active | AID 2177;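 active = inhibition above the screen-wide mean plus 3 SD, limit set per campaign, cut at about 26% in these data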
# Target sequence (O95372 whole entry, looked up): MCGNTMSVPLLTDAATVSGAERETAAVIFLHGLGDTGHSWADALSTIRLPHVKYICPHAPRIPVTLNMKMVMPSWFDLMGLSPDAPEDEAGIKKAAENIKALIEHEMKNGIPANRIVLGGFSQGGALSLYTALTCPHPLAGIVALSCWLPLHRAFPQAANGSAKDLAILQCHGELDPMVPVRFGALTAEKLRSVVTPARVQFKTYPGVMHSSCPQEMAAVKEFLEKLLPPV
# GSTO1 inh – blocks human GSTO1 in RBBP9 counter-screen | 300,000 tested, 1.1% active | inhibition, % at 5.96 µM | recombinant GSTO1, activity-based probe fluorescence polarization | AID 1974;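 active = inhibition above the campaign mean inhibition plus 3 SD, cut at about 35% in these data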
# GSTO1 confirm – confirmation of human GSTO1 inhibitors; shares compounds with GSTO1 inh; recombinant GSTO1, probe fluorescence polarization; inhibition, % at 5.96 µM; 2,400 tested, 54% active; AID 2176;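 active = inhibition above the primary screen's cutoff, its mean inhibition plus 3 SD, cut at about 35% in these data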;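 also: loss of polarization as inhibitors block binding of rhodamine sulfonate ester activity probe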
# GSTO1 ABPP inh – inhibitors of recombinant human GSTO1; shares compounds with GSTO1 inh; gel ABPP SE-Rh probe fluorescence; inhibition, % at 1 µM; 130 tested, 30% active;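 active = inhibition of the enzyme GSTO1 above about 75%, limit read from the data; inactive = inhibition below that limit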
# Hits are given with their value; - = inactive; . = not tested or not shown. A selection: hits, their analogues and other compounds. The true share with any hit is near 1.8%.
SMILES,PME-1 primary,PAD4 FP inh,LYPLA1 inh,Fam108B inh,LYPLA2 counter,GSTO1 inh,GSTO1 confirm,others
N#CC(C#SN)=C1CCCCC1,-,-,-,-,-,51.6,-,
Oc1ccc2ccccc2c1C1Nc2cccc3cccc(c23)N1,-,-,-,-,-,42,-,
O=C(CCl)N(Cc1cc(=O)[nH]c2ccccc12)c1ccccc1,-,-,-,-,-,85,92,GSTO1 ABPP inh=-
CCOC(=O)c1c(Nc2ccccc2)sc(/C=C2\C=Nc3ccccc32)c1O,-,-,-,-,-,-,.,
COC(=O)C1CCN(C(=O)COc2ccc(S(=O)(=O)N3CCOCC3)cc2Cl)CC1,.,-,.,.,.,.,.,
O=C1CC(=O)Nc2cc(S(=O)(=O)Nc3cccc(C(F)(F)F)c3)ccc2N1,-,-,-,-,-,-,.,
CCOC(=O)N1CCN(C(=O)CCl)CC1,-,-,-,-,-,77,92,
Cc1cc(=O)[nH]c(NCCO)n1,-,-,-,-,-,-,.,
O=C1CN(C(=O)COC(=O)CNC(=O)c2ccccc2)c2ccccc2N1,-,-,-,-,-,89,-,
Cc1ccc2occ(/C=N/NC(N)=S)c(=O)c2c1,-,-,-,-,-,-,.,
NS(=O)(=O)c1ccc(NC(=O)CSc2cn[nH]n2)cc1,-,-,-,-,-,-,.,
C/C(=N\NC(=O)Cc1ccc(F)cc1)c1ccc(O)cc1,-,-,-,-,-,-,.,
Nc1c(Cl)ncnc1N/N=C/c1cccc(O)c1,-,-,-,-,-,45,-,
O=C(OCC(=O)N1CCC(c2ccccc2)=N1)c1ccc([N+](=O)[O-])s1,-,-,-,-,-,58,-,
CCN(CC)S(=O)(=O)c1ccc(N2CCOCC2)c(NC(=O)c2ccc(NC(C)=O)cc2)c1,-,-,-,-,-,-,.,
CN(c1ccccc1)S(=O)(=O)c1ccc(C(=O)Nc2ncccc2O)cc1,-,-,-,-,-,-,.,
CCCCCn1c(=O)c2ccccc2n2c(CCl)nnc12,-,-,-,-,-,83.9,95.0,GSTO1 ABPP inh=-
COC(=O)c1c(NC(=O)CN2CCN(c3ccccc3Cl)CC2)sc(C)c1C,-,-,-,-,-,36.6,.,
CSc1ccc(C2=CC(=O)C[C@H](c3ccc(Cl)cc3)C2)cc1,-,-,-,.,-,.,.,
O=CN1CCN(C(=O)CC(c2ccccc2)c2cc(Br)ccc2O)CC1 (stereo not drawn),-,-,-,-,-,-,.,
CC(C)(C)c1ccc(O)c(N)c1,-,-,-,-,-,38,-,
CCOC(=O)NC1(NCC(C)C)Oc2ccccc2O1,-,-,-,-,-,48,-,
NN1C(=O)/C(=C\c2ccco2)SC1=S,-,-,-,-,-,42.5,-,
Cc1c(C=O)c(Cl)n(C)c(=O)c1C#N,-,27,-,-,-,53,84,
Cc1ccccc1C1C(C#N)=C(N)N(N(C)C)C2=C1C(=O)CC(C)(C)C2 (stereo not drawn),-,-,-,-,-,-,.,
SMILES,PME-1 primary,PAD4 FP inh,LYPLA1 inh,Fam108B inh,LYPLA2 counter,GSTO1 inh,GSTO1 confirm,others
CC1(C)CC(=O)C2=C(C1)N(C1CCCCC1)C(=O)C2(O)C(F)(F)F (stereo not drawn),-,-,-,-,-,65,-,
COc1cc(NS(=O)(=O)c2ccc(Nc3nc(-c4ccccc4)cs3)cc2)nc(OC)n1,-,-,-,-,-,-,.,
Cc1ccc(-c2csc3nc4cc(C(=O)NC5CCC(O)CC5)ccc4c(=O)n23)cc1 (stereo not drawn),-,-,-,-,-,39,-,
COc1cccc(NS(=O)(=O)c2ccc3c(c2)CCCN3C(C)=O)c1,-,-,-,-,-,-,.,
CC(C)CC1(C)NC(=O)N(CCN2C(=O)c3ccccc3C2=O)C1=O (stereo not drawn),-,-,-,-,-,-,.,
O=C1C(NS(=O)(=O)c2ccccc2)=C(N2CCN(c3ccc(F)cc3)CC2)C(=O)c2ccccc21,-,-,-,-,-,-,.,
Cc1onc(-c2ccccc2)c1C(=O)NNC(=O)c1ccccc1,-,-,-,.,-,.,.,
O=C(O)CC1Sc2nnc(COc3ccc(Cl)cc3)n2N=C1c1ccccc1 (stereo not drawn),-,-,-,-,-,-,.,
CCOC(=O)N1CCN(CC(=O)Nc2ccc(F)cc2F)CC1,-,-,-,-,-,43,-,
CC1=CC(C)(C)Nc2ccc(OC(=O)C(Cc3ccccc3)N3C(=O)c4ccccc4C3=O)cc21 (stereo not drawn),-,-,-,-,-,-,.,
Cc1coc2c(C)c3oc(=O)c(CCC(=O)N(C)CC(=O)O)c(C)c3cc12,-,-,-,-,-,-,.,
Cc1cc(NC(=O)CN2C(=O)N(C)C3(CCCCC3)C2=O)ccc1Br,-,-,-,.,-,.,.,
CC(=O)N1N=C(c2ccco2)CC1c1cccs1 (stereo not drawn),-,-,-,-,-,-,.,
OC(COCc1ccccc1F)CN1CCCCC1 (stereo not drawn),-,-,-,-,-,-,.,
Cc1csc(=Nc2c(C)n(C)n(-c3ccccc3)c2=O)n1-c1ccccc1,-,-,-,-,-,-,.,
O=C(NCC(=O)N(c1ccc(F)cc1)C(C(=O)NC1CCCCC1)c1cccnc1)c1ccco1 (stereo not drawn),-,-,-,-,-,-,.,
O=C(NCc1ccco1)c1cc(-c2cccnc2)nc2ccccc12,-,-,-,-,-,38,-,
C/C(=N\NC(=O)c1cc(O)ccc1O)c1cccc(NC(=O)c2cccc(Cl)c2)c1,-,-,-,-,-,56,-,
COc1ccc(NC(=O)CN(c2c(C)cccc2C)S(C)(=O)=O)cc1,-,-,-,-,-,-,.,
COc1ccc(C(C(=O)NC2CCCCC2)N(C(=O)CCl)c2ccc(C)cc2)cc1 (stereo not drawn),-,-,-,-,-,89,95,GSTO1 ABPP inh=88
CCOc1ccc(-n2c(C)cc(C(=O)CCl)c2C)cc1,-,-,-,-,-,93.6,100.4,
Cc1ccc(N2C(=O)C3CCC(C)(C2=O)C3(C)C)cc1 (stereo not drawn),-,-,-,-,-,-,.,
O=C(N/N=C/c1ccc(F)cc1)c1cc(-c2ccco2)nc2ccccc12,-,-,-,-,-,57,-,
CC1=CC(=Nc2c(C)n(C)n(-c3ccccc3)c2=O)C=CC1=O,-,-,-,-,-,74.2,40.7,
COC(CN(C(=O)CCl)C(C(=O)NC1CCCCC1)c1ccc(C)cc1)OC (stereo not drawn),-,-,-,-,-,93,91,GSTO1 ABPP inh=-
